Cruzain inh noDet = blocks cruzain activity in detergent-free assay | P25779 | purified cruzain, Z-FR-AMC fluorescence, no detergent | Potency, µM, usual class: inhibitors | actives 2.3% (n = 200,000) | AID 1476; note: nearly all actives have a fitted effect of over 40% in size
Target sequence (P25779 123-467 limits assumed): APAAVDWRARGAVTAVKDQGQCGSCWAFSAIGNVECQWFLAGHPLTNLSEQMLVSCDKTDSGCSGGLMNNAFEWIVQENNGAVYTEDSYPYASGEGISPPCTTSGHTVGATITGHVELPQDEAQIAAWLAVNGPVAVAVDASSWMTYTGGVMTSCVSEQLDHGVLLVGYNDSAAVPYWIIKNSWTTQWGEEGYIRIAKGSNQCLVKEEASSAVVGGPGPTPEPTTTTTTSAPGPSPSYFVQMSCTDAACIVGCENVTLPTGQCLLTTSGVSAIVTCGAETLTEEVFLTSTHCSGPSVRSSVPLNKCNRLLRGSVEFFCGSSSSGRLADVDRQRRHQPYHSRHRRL
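Purified cruzain at 1.5 nM, pre-incubated 15 min with compound at room temperature in 100 mM sodium acetate pH 5.5, 5 mM DTT, 0.00005% Triton X-100. Reaction started with 2 uM Z-FR-AMC; AMC fluorescence increase over 60 s gives rate.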
Cruzain inh Det = inhibitors of Trypanosoma cruzi cruzain with detergent; P25779; purified cruzain, Z-FR-AMC fluorescence, 0.01% Triton; Potency, µM, hits mostly inhibitors; actives 0.43% (n = 200,000); note: nearly all actives have a fitted effect of over 40% in size
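Detergent-containing run (0.01% Triton X-100) in acetate buffer pH 5.5 with 5 mM DTT: enzyme at 1.5 nM final, 15 min compound preincubation at room temperature, then 2 uM Z-FR-AMC substrate. Activity taken as 60 s fluorescence increase at 360/450 nm.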
Numbers stand for hits; . = inactive; ? = inconclusive. Rows were chosen to be rich in hits. Some 2.6% of all compounds tested hit in one or more screens of this group. Calls come from the whole dose curve; as a rule, active = well fitted curve in the direction sought with a large enough effect; inconclusive = small, poorly fitted or top-dose-only effect, or another doubt; inactive = no such curve, though single readings can be large; an effect the other way counts as inactive or inconclusive.

SMILES | Cruzain inh noDet | Cruzain inh Det
Cc1ccc(SCc2ccc(C(=O)Nc3cccc([N+](=O)[O-])c3)cc2)cc1 | 20µM | .
Cc1ccc2nc(/C(C#N)=C\c3ccc(Oc4ccc(C(F)(F)F)cc4[N+](=O)[O-])cc3)[nH]c2c1 | 7.9µM | .
COC(=O)Nc1nnc(/C=C/c2ccc(OC)cc2)s1 | . | .
Cc1cc(C)c2oc(C(=O)Nc3c(C(=O)c4ccccc4)oc4ccccc34)cc(=O)c2c1 | . | .
COc1ccc(C)cc1NC(=O)C(OC(=O)CNC(=O)c1ccc(Oc2ccccc2)cc1)c1ccccc1 (stereo unspecified) | ? | .
COc1ccccc1NC(=O)C1=C(C)NC(SCC(=O)c2ccccc2)=C(C#N)C1c1ccco1 (stereo unspecified) | 16µM | .
COc1cccc(-c2nc(CS(=O)(=O)CC(=O)N3CCN(c4ccccc4)CC3)c(C)o2)c1 | ? | .
COC(=O)c1c(NC(=O)C2CC2)sc2c1CCCC2 | . | .
COc1cccc(Nc2nc(NCC3CCCO3)c3ccccc3n2)c1 (stereo unspecified) | 13µM | 14µM
CC(C)(C)C(=O)Nc1ccc2nc(SCCOc3ccccc3Cl)sc2c1 | . | .
COc1ccccc1NC(=O)Cn1c(=O)n(CCC(=O)NCC2CCCO2)c(=O)c2cc(OC)c(OC)cc21 (stereo unspecified) | . | .
Cc1ccc(Cl)cc1NC(=O)c1cc(S(=O)(=O)N2CCCCCC2)cn1C | . | .
COc1ccccc1N(O)C1CC(=O)N(c2ccc(Br)cc2)C1=O (stereo unspecified) | ? | .
COc1ccccc1CCNC(=O)C(=O)NCC(c1cccs1)S(=O)(=O)c1ccc(C)cc1 (stereo unspecified) | . | .
COc1ccc(-c2cc3ccccc3oc2=O)cc1NC(=O)c1ccc(Br)o1 | 25.1µM | .
COc1ccc(C)cc1NC(=O)Nc1ccccc1OCc1cc(=O)n2ccccc2n1 | ? | .
COc1ccc(CCNC(=O)c2ccc3c(c2)c(C)c(C)n3Cc2ccccc2)c(OC)c1OC | ? | .
O=C(Cc1ccc(F)cc1)NC1CC(=O)N(c2ccc3c(c2)OCCO3)C1 (stereo unspecified) | . | .
Oc1ccc(C=Nc2cccc3ncccc23)c(O)c1 | . | .
